The record followed here is PubChem BioAssay (Tox21).

Inconclusive results are not listed. The source holds several records for some structures; these can differ, active in one and inactive in another. The source made the active and inactive calls. Calls follow the shape of the dose curve; as a rule, active = well fitted curve in the direction sought with a large enough effect in the repeat runs; inconclusive = weak or mixed curves; inactive = no such curve, though single readings can be large; an effect the other way counts as inactive or inconclusive.

The nature of assay [1]: qHTS RealTime-Glo MT Cell Viability Assay in HepG2 cells - 40 hour (AID 1224870). Also: nearly all actives have a fitted effect of over 50% in size. Also: potency is read from the fitted curve at half-maximal effect. In outline: (§1)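 HepG2 cells (600/well) mixed with RealTime-Glo MT reagent, settled 5 h at 37 C/5% CO2 before compound addition. Nonlytic NanoLuc luminescence from viable-cell prosubstrate reduction read repeatedly during 40 h treatment at 37 C.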
On the technique in general: In qHTS, concentration-response curves come from the screen itself.

The nature of assay [2]: A CellTox Green Cytotoxicity Assay to monitor cytotoxicity in HEK293 cells - 40 hour (AID 1224871). Also: nearly all actives have a fitted effect of over 45% in size. Also: potency is read from the fitted curve at half-maximal effect. In outline: (§2)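 Real-time, in one plate: 600 HEK293 cells/well with dead-cell DNA dye, pinned compound after 5 h, 37 C incubation over 40 h; viable cells give no appreciable fluorescence.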
The nature of assay [3]: qHTS RealTime-Glo MT Cell Viability Assay in HepG2 cells - 8 hour (AID 1224873). Also: nearly all actives have a fitted effect of over 55% in size. In outline: as §1
A short description of assay [4]: A CellTox Green Cytotoxicity Assay to monitor cytotoxicity in HEK293 cells - 24 hour (AID 1224875). Also: series mostly up to about 77 µM; nearly all actives have a fitted effect of over 45% in size. The method, boiled down: as §2
The nature of assay [5]: A CellTox Green Cytotoxicity Assay to monitor cytotoxicity in HepG2 cells - 16 hour (AID 1224876). Also: nearly all actives have a fitted effect of over 45% in size. The method, boiled down: (§3)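 Cytotoxicity was tracked as dead-cell DNA fluorescence in HepG2 cells treated with test compounds at 37 C; each time-point value comes from one kinetic series spanning 0, 8, 16, 24, 32 and 40 h.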
Assay [6] in a line: qHTS RealTime-Glo MT Cell Viability Assay in HepG2 cells - 32 hour (AID 1224877). Also: nearly all actives have a fitted effect of over 55% in size. Also: potency is read from the fitted curve at half-maximal effect. The method, boiled down:
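HepG2 cells were seeded at 600 cells/well together with NanoLuc luciferase and a cell-permeant prosubstrate, preincubated 5 h at 37 C/5% CO2, then pin-dosed with compounds in DMSO. Nonlytic luminescence from viable cells was read at each time point.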

A short description of assay [7]: A CellTox Green Cytotoxicity Assay to monitor cytotoxicity in HepG2 cells - 24 hour (AID 1224878). Also: nearly all actives have a fitted effect of over 45% in size. In outline:
as §3

A short description of assay [8]: A CellTox Green Cytotoxicity Assay to monitor cytotoxicity in HepG2 cells - 40 hour (AID 1224879). Also: nearly all actives have a fitted effect of over 40% in size. The method, boiled down: as §3
Assay [9] in a line: qHTS RealTime-Glo MT Cell Viability Assay in HEK293 cells - 40 hour (AID 1224874). Also: nearly all actives have a fitted effect of over 50% in size. The note with it: RealTime-Glo luminescence; max response: stronger effect = lower value. In outline:
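Kinetic, non-lysing viability readout. Seed HEK293 (600/well) with reagent, incubate 5 h at 37 C/5% CO2, pin 23 nL compound in DMSO, incubate at 37 C, read luminescence at 0, 8, 16, 24, 32, 40 h.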

Assay [10] in a line: qHTS RealTime-Glo MT Cell Viability Assay in HEK293 cells - 16 hour (AID 1224872). Also: top concentration of the series differs between compounds; nearly all actives have a fitted effect of over 50% in size. The method, boiled down: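 HEK293 cells were seeded at 600 cells/well together with NanoLuc luciferase and cell-permeant prosubstrate, preincubated 5 h at 37 C/5% CO2, then given compound in DMSO by pintool. Luminescence from viable-cell prosubstrate reduction was read repeatedly over 40 h.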
% is scaled to controls: 0 for no effect and ±100 for the full control effect.

As for `CCC(=O)c1ccc(Cl)cc1`, the Potency entry in [1], in assay [2], in assay [4], in [5], in assay [6] and in assay [7] was “inactive” throughout. Moreover, the Potency result in assay [8] was “inactive”. Further, the outcome in assay [3] was inactive.
`NCCOS(=O)(=O)O`: the Potency result in [1], in assay [2], in [4], in assay [5] and in assay [8] was “inactive” each time. Further, in assay [3], the call was inactive.
For the compound `CC(C)[N+](C)(CCC(C(N)=O)(c1ccccc1)c1ccccc1)C(C)C`, the Potency in [1] was 19 µM (active); in assay [6] it was 21.3 µM (active). Also, the Potency result in assay [2], in [4], in assay [5] and in [8] was “inactive” in each case. For the same compound, in [9], the max response is -2.84% (inactive).
With `CC#Cc1cc(C)nc(Nc2ccccc2)n1`, the Potency entry in assay [1], in assay [2], in assay [4], in assay [5], in [6] and in [7] was “inactive” in each case. Moreover, the outcome in assay [3] was inactive.
`C=C1C[C@@H]2[C@H](CC[C@]3(C)C(=O)CC[C@@H]23)[C@@]2(C)C=CC(=O)C=C12`: the Potency entry in assay [1], in assay [2], in assay [4], in assay [5], in assay [6] and in assay [8] was “inactive” throughout. In assay [3], the compound was classed as inactive. For the same compound, the max response in assay [9] was 0.138% (inactive).
Turning to `CC(C)(C)C(=O)Cl`, the Potency result in assay [1], in assay [10], in assay [4], in [5], in assay [6] and in [7] was “inactive” throughout. In assay [8], the Potency result is “inactive”. In [3], the compound was classed as inactive. The max response in assay [9] is -0.811% (inactive).
In the case of `CON(C)C(=O)Nc1ccc(Br)c(Cl)c1`, the Potency entry in assay [1], in assay [2], in [4], in assay [5], in assay [7] and in [8] was “inactive” each time. Also, in assay [3], the outcome was inactive.
As for `CCOC(=O)C(SP(=S)(OC)OC)c1ccccc1` (stereo not given), the Potency entry in assay [1], in assay [2], in assay [4], in [5] and in assay [7] was “inactive” throughout. Moreover, in [3], the compound was called inactive. In addition, the max response in assay [9] is -6.34% (inactive).
Take `ClCOCCl`: the Potency result in assay [1], in [2], in [4], in [5], in assay [7] and in assay [8] was “inactive” in each case. In [9], the max response is 12.2% (inactive).
Regarding `O=C(O)C(Br)(Br)Br`, in assay [1], the Potency was 49 µM (active). In addition, the Potency result in assay [2], in assay [4], in [5] and in [8] was “inactive” throughout. In addition, the compound was classed as inactive in assay [3]. Besides, in assay [9], the max response was -0.0563% (inactive).
For `CC(Cc1ccccc1)NCCCCl` (stereo not given), the Potency entry in assay [1], in [2], in [4], in assay [5] and in assay [8] was “inactive” each time. The call in assay [3] was inactive. Also, the max response in assay [9] was 5.94% (inactive).
In the case of `Oc1ccc(Cc2ccc(O)cc2)cc1`, the Potency entry in assay [1], in [2], in assay [4], in assay [5], in assay [6] and in assay [7] was “inactive” in each case. For the same compound, the Potency result in assay [8] was “inactive”.
In the case of `O=S1(=O)OCCO1`, the Potency entry in assay [1], in assay [10], in [4], in assay [5], in [6] and in assay [7] was “inactive” in each case. In addition, the Potency result in assay [8] is “inactive”. In addition, the outcome in assay [3] was inactive. The max response in assay [9] was 4.27% (inactive).
Turning to `Cc1ccc(S(=O)(=O)N[C@@H](CCCCN)C(=O)CCl)cc1`, the Potency entry in assay [1], in assay [2], in assay [4], in [5], in assay [6] and in [7] was “inactive” each time. Further, the Potency entry in [8] was “inactive”. In addition, in [3], the compound was classed as inactive. For the same compound, the max response in [9] was 2.57% (inactive).
In the case of `CC(C)C(C)(N)C#N` (stereo not given), the Potency entry in assay [1], in assay [2], in [4], in assay [5], in [6] and in assay [7] was “inactive” each time. The compound was classed as inactive in assay [3].
On to `CCC(CC)(CNC(=O)CCCO)c1cccc(OC)c1`, for which the Potency result in [1], in assay [2], in [4], in [5], in assay [6] and in assay [7] was “inactive” in each case. Also, the Potency result in assay [8] is “inactive”. Also, the compound was called inactive in assay [3].
For the compound `ClC1=C(Cl)C2(Cl)C(CBr)CC1(Cl)C2(Cl)Cl` (stereo not given), the Potency entry in assay [1], in assay [5], in assay [6], in assay [7] and in assay [8] was “inactive” in each case. Besides, the Potency in [2] was 54.9 µM (active) and inactive. Moreover, in assay [3], the compound was called inactive. Moreover, the max response in assay [9] was -5.43% (inactive).
For `[P]#[In]`, the Potency entry in assay [1], in assay [2], in assay [4], in [5], in [7] and in assay [8] was “inactive” each time. In addition, the call in [3] was inactive. Also, in assay [9], the max response was 0.3% (inactive).
Turning to `BrCC1CO1` (stereo not given), the Potency entry in [1], in assay [10], in assay [4], in [5], in [6] and in [7] was “inactive” throughout. For the same compound, in [3], the compound was classed as inactive. Moreover, the max response in [9] was 5.87% (inactive).
Take `C#CCOC(=O)/C=C(C)/C=C/CC(C)CCCC(C)C` (stereo not given): the Potency result in assay [1], in assay [10], in [4], in assay [5], in assay [6] and in assay [7] was “inactive” each time. Further, in [8], the Potency entry is “inactive”. The call in [3] was inactive. Also, in assay [9], the max response is 17.6% (inactive).
Consider `CCC(C(N)=O)N1CCCC1=O` (stereo not given), for which the Potency result in assay [1], in assay [10], in assay [4], in assay [5], in assay [6] and in assay [7] was “inactive” each time. Besides, the Potency entry in assay [8] is “inactive”. For the same compound, in assay [3], the compound was classed as inactive. For the same compound, the max response in [9] is 6.54% (inactive).
Regarding `O=C(O)C(Cl)Br` (stereo not given), the Potency entry in [1], in assay [10], in assay [4], in assay [5] and in [7] was “inactive” throughout. For the same compound, in [3], the call was inactive.
In the case of `CCOC(=O)c1ncn2c1CN(C)C(=O)c1c(I)cccc1-2`, the Potency result in [1], in [4], in assay [5], in assay [6], in [7] and in assay [8] was “inactive” each time. Also, the outcome in assay [3] was inactive.
